# Screens as filed in PubChem.
# HEK cytotox: HEK 293 cell cytotoxicity. HEK 293 viability, ATP luminescence (CellTiter-Glo), 48-72 h. 6.6% of 94,000 active. AID 1345083. Potency, µM (highest dose often 115 µM), usual class: inhibitors; note: nearly all actives have a fitted effect of over 60% in size
#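 HEK 293 seeded at 250 cells/well receive compound via pintool. After 48 or 72 hr at 37 degree Celsius, 5% CO2 and 95% humidity, CellTiter-Glo is dispensed and luminescence read following 10 min at room temperature.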
# FLuc inh-1: blocks purified firefly luciferase enzyme activity; AID 1347043; purified P. pyralis luciferase, luminescence, biochemical; P08659; Potency, µM (titrated, usually from 115 µM), usual class: inhibitors; 2.5% of 76,000 active; note: nearly all actives have a fitted effect of over 65% in size
#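 Biochemical qHTS: compound (6-point titration) added to 10uM D-luciferin plus 10uM ATP in Tris acetate pH 7.5 buffer with Mg, Tween-20 and BSA, then purified enzyme at 10nM; light output imaged.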
# 3T3 cytotox: NIH 3T3 cell cytotoxicity | Potency, µM (titrated, usually from 96.7 µM), usual class: inhibitors | 4.3% of 94,000 active | AID 1345082 | NIH 3T3 viability, CellTiter-Glo ATP luminescence, 48-72 h; note: nearly all actives have a fitted effect of over 55% in size
#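 Mouse fibroblast NIH 3T3 cells, 400 per well, received compound via pintool and were incubated for 48 or 72 hr prior to CellTiter-Glo ATP luminescence measurement.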
# NPR1 antag: blocks ANP-stimulated signaling of human Npr1 receptor | HEK293 hNpr1 GloSensor cGMP, ANP-stimulated luminescence | Potency, µM (series often up to 46.3 µM), most hits filed as inhibitors | AID 1347048 | 1.6% of 76,000 active; calls by dose curve; note: nearly all actives have a fitted effect of over 60% in size
#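 Compound pre-incubated 30 min at room temperature on GloSensor-loaded HEK293 cells stably carrying hNpr1 and the pGS-40F cGMP biosensor. Stimulation uses hNppA at 0.1 nM final; luminescence is taken at baseline and 20 min post-agonist.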
# GPT2 inh: inhibitors of human GPT2 alanine aminotransferase; 0.25% of 100,000 active; AID 1671188; Q8TD30; Potency, µM (doses to about 57.7 µM), most hits filed as inhibitors; Recombinant GPT2, coupled pyruvate oxidase/HRP Amplex Red fluorescence; note: nearly all actives have a fitted effect of over 60% in size
# Target sequence (Q8TD30 whole entry, looked up): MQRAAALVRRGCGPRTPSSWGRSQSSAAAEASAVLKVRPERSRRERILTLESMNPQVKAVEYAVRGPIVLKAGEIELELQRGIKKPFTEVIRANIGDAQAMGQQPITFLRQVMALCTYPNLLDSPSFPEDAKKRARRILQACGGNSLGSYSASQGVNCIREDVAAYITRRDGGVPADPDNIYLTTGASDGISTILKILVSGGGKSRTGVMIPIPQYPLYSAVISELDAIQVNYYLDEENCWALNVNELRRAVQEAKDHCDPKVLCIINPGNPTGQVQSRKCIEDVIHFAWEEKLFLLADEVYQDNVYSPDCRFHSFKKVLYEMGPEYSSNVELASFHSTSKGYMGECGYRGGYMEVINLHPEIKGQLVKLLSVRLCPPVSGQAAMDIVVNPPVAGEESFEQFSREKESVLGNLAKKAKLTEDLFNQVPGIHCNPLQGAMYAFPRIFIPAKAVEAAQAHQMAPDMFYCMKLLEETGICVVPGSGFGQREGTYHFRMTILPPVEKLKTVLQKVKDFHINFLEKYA
#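 Fluorescence read-out: pyruvate from GPT2 turnover coupled to pyruvate oxidase, HRP and Amplex Red (0.2mM ThPP, 0.2U/mL PO and HRP, 50uM Amplex final). Substrates 250uM a-KG, 2mM L-alanine; enzyme 10ng/uL; 30 min RT.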
# FLuc SDR no ATP: firefly luciferase binding stabilization, ATP absent | shares compounds with FLuc inh-1 | Purified FLuc-C-HiBiT, Nano-Glo HiBiT luminescence, no ATP | Potency, µM (highest dose often 32.7 µM), actives largely listed as activators | 7.8% of 1,300 active | AID 1963318; note: nearly all actives have a fitted effect of over 55% in size
# FLuc SDR ATP: firefly luciferase binding stabilization, ATP added. shares compounds with FLuc inh-1. purified FLuc-C-HiBiT + ATP, HiBiT complementation luminescence. Potency, µM (top dose mostly 32.7 µM), usual class: activators. 8.7% of 1,300 active;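 note: signal reports ligand binding via conformational change of the enzyme rather than luciferase catalysis; nearly all actives have a fitted effect of over 55% in size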
# FLuc inh-2: blocks firefly luciferase enzymatic activity; shares compounds with FLuc inh-1; purified FLuc-C-HiBiT enzyme, luciferin luminescence; Potency, µM (titrated, usually from 32.7 µM), most hits filed as inhibitors; 42% of 1,300 active; AID 1963320; note: nearly all actives have a fitted effect of over 70% in size
# A number is an active result; . = inactive; ? = inconclusive; / = not tested or not shown. A selection: hits, their analogues and other compounds. The true share with any hit is near 10%. Unless noted, calls come from the whole dose curve; as a rule, active = well fitted curve in the direction sought with a large enough effect; inconclusive = small, poorly fitted or top-dose-only effect, or another doubt; inactive = no such curve, though single readings can be large; an effect the other way counts as inactive or inconclusive.
SMILES,HEK cytotox,FLuc inh-1,3T3 cytotox,NPR1 antag,GPT2 inh,FLuc SDR no ATP,FLuc SDR ATP,FLuc inh-2
COc1ccc(-c2cc3c(=O)n(CCNC(=O)c4ccco4)ccn3n2)cc1,?,7.9µM,?,.,.,?,?,9.9µM
O=C(Nc1cnc(-c2ccc(Cl)cc2)nc1)C1CCC1,.,0.282µM,.,5.62µM,.,?,?,1.24µM
Cc1ccc(C(=O)Nc2ccc(-c3nc4ccccc4s3)cc2C)cc1C,/,/,/,/,/,.,.,.
COCCNc1ncc(-c2ccncc2)c2c1OCC2,.,.,?,.,.,/,/,/
COc1cccc(C(=O)NCCC2CCN(C(=O)Nc3cccc(F)c3)CC2)c1,.,.,?,.,.,/,/,/
Cc1noc(C)c1COc1ccc(C(=O)N[C@@H]2CN(C(=O)Nc3cccc(C(F)(F)F)c3)CCC[C@H]2O)cc1,?,.,?,.,.,/,/,/
CCc1cccc(NC(=O)Nc2cccc(-c3ccc(N4CCOCC4)nn3)c2)c1,40µM,2µM,?,?,.,?,.,6.2µM
COc1ccc(-c2noc(-c3ccc(C)cc3Cl)n2)cc1OC,/,/,/,/,/,.,.,?
Cc1ccc(-n2nc(C)c([C@H]3C=C[C@@H](OC(=O)Nc4cccc(C(F)(F)F)c4)C3)c2C)cc1Cl,31.6µM,11.2µM,?,?,.,.,.,.
Cc1nn(-c2ccc(C(C)(C)C)cc2)c(C)c1[C@@H]1C=C[C@@H](NC(=O)CCCC(=O)O)C1,.,22.4µM,?,.,.,.,?,?
CC(=O)Nc1ccc(CN2CCC3(CC2)CC(=O)c2ccccc2O3)cc1,.,.,?,.,.,/,/,/
Cc1ccc(NC(=O)N2CCC(c3cc(-c4cccc(C)c4)n[nH]3)CC2)cc1,?,.,?,.,.,/,/,/
C=CCNC(=O)c1cccc2c(C)nnn12,.,14µM,.,.,?,.,.,.
Cn1c(C(=O)Nc2ccc3c(c2)OCO3)cc2c1CCN(Cc1cccc(F)c1)C2,?,10µM,?,.,?,.,.,.
O=C(Nc1cccc(-c2nc3ccccc3[nH]2)c1)c1ccccc1F,/,/,/,/,/,.,.,?
O=C(c1ccccc1)N1CCCC(C(=O)N2CCC(c3nc4ncccc4[nH]3)CC2)C1 (stereo not drawn),.,/,.,/,?,/,/,/
CCC(=O)NCCC1CCN(C(=O)Nc2ccc(C)cc2)CC1,.,13µM,.,.,.,?,?,?
CSc1ccc(-c2ccc3c(c2)C(=O)N2CC[C@H](NC(=O)C4CCNCC4)C[C@H]2C(=O)N3)cc1,.,.,.,.,.,/,/,/
COc1ccc(C(=O)N[C@@H]2CN(Cc3cccc(OC)c3)CCC[C@H]2O)cc1,.,.,.,.,.,/,/,/
OCC1CCN(c2ncnc3c2cnn3-c2ccccc2)CC1,/,/,/,/,/,.,.,?
Fc1cccc(-c2cnc([C@@H]3COCCN3Cc3ccccc3)[nH]2)c1,?,.,?,.,.,/,/,/
O=C(Nc1ccc2c(c1)OCCO2)N1CC(c2nc(CCOCC3CC3)no2)C1,?,11µM,.,.,.,.,.,?
O=C(NCCCc1ccccc1)C1CCN(Cc2ccccc2-c2cccnc2)CC1,?,/,?,/,.,/,/,/
Cc1ccc(C2Cn3nnc(C(=O)N4CCC(C(=O)NCc5ccccn5)CC4)c3CO2)cc1 (stereo not drawn),.,11.2µM,.,.,.,.,?,?
O=S(=O)(c1cccc(Cl)c1)n1c(/C=C/c2ccccc2Cl)nc2ccccc21,/,/,/,/,/,1.57µM,?,0.176µM
SMILES,HEK cytotox,FLuc inh-1,3T3 cytotox,NPR1 antag,GPT2 inh,FLuc SDR no ATP,FLuc SDR ATP,FLuc inh-2
CC(=O)NC1(C)CCN(Cc2cccc(-c3ccc4c(ccn4C)c3)c2)C1 (stereo not drawn),89µM,14µM,79µM,?,.,.,?,10µM
COc1cccc(C(=O)Nc2ccccc2-c2nc3ccccc3s2)c1,/,/,/,/,/,.,.,.
CN(C)c1cccc(-c2cn(C)c(=O)n3cc(COc4ccnn4C)nc23)c1,?,.,?,.,.,/,/,/
Cc1cn2c(=O)cc(COC(=O)c3cccc(NC(=O)COc4ccccc4Cl)c3)nc2s1,/,/,/,/,/,.,9.89µM,7µM
O=C(Nc1cnc(-c2cccc(Cl)c2)nc1)c1ccsc1,.,?,.,.,.,/,/,/
C1CCC(CN2CCCC(c3nc(CCOCC4CCOCC4)no3)C2)CC1 (stereo not drawn),?,.,.,.,.,/,/,/
CS(=O)(=O)Nc1ccc(-c2nc3ccccc3s2)cc1,/,/,/,/,/,?,?,2.21µM
O=C(Nc1ccc(F)cc1)Nc1cccc(-c2ccc(N3CCOCC3)nn2)c1,?,0.89µM,?,?,.,?,?,2µM
CCN1CCN(c2ccc(-c3cccc(N)c3)nn2)CC1,?,14µM,?,?,.,.,?,9.9µM
CCn1cc(-c2ccc(OC)cc2)cc1C(=O)O,?,25.1µM,.,.,.,.,.,?
COC(=O)c1ccc2nc(C[C@@H]3C[C@@H](C(C)C)[C@H](CNC(=O)C4CCC4)C=C3C)[nH]c2c1,?,.,?,.,.,/,/,/
O=C1NCc2ccccc2CC12CCN(Cc1ccc(F)cc1)C2 (stereo not drawn),?,/,.,/,.,/,/,/
Cc1ccc(-c2cn3cc(C(=O)N4CCOCC4)nc3s2)cc1,?,/,?,/,.,/,/,/
COc1ccc(C(=O)N2CCCn3nc(C)c(-c4ccccc4C(C)C)c32)cn1,.,.,?,.,.,/,/,/
Cc1ccc(F)cc1-c1ccc(COc2ccc3c(cnn3CCC(=O)O)c2)cc1,?,22µM,?,.,.,.,.,?
Cc1ccc(NC(=O)c2ccc3c(c2)N(C)C2CCCN2C3=O)cc1C (stereo not drawn),.,13µM,.,.,.,.,?,?
Cc1ccc(-n2nc(C)c([C@H]3C=C[C@@H](O)C3)c2C)cc1Cl,?,1.12µM,?,17.8µM,.,.,?,12.8µM
CCN1CCCC12Cc1ccccc1CN(C(C)=O)C2 (stereo not drawn),.,/,.,/,.,/,/,/
COc1ccc(-c2cc3c(=O)n(CCNC(=O)c4c(F)cccc4F)ccn3n2)cc1,.,4µM,.,.,.,?,?,5µM
